# Measurements reported in PubChem BioAssay AID1332 (Southern Research Institute, 2008).
# Hit rate of the full screen: of about 1,100 compounds, about 170 (15%) were called active. The rule behind the calls is not given here. The list is a sample of the results.
# Assay: Mycobacterium tuberculosis H37Rv growth inhibition, confirmatory dose response, cytotoxicity (AID 1332);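 for CC50: Vero cells exposed to compounds for 72 hours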;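 for IC50: bacteria incubated 7 days before adding Alamar blue readout reagent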
# Conditions: M. tuberculosis H37Rv growth inhibition; CC50: measured here: Vero cell cytotoxicity; IC50: measured here: IC50 H37Rv replicates
SMILES,IC50 [µg/mL],outcome,CC50 [µg/mL]
NC[C@@H]1O[C@H](O[C@H]2[C@@H](O)[C@H](O[C@@H]3[C@@H](O)[C@H](N)C[C@H](N)[C@H]3OC3O[C@H](CO)[C@@H](O)[C@H](O)[C@H]3N)O[C@@H]2CO)[C@H](N)[C@@H](O)[C@@H]1O (some centres undefined),19.8,active,–
NCc1ccccc1CC(=O)N[C@@H]1C(=O)N2C(C(=O)O)=C(CSc3nnnn3CC(=O)O)CS[C@H]12,13.8,active,–
CO[C@H]1C[C@H](O[C@H]2[C@H](C)[C@@H](O[C@@H]3O[C@H](C)C[C@H](N(C)C)[C@H]3OC(C)=O)[C@@H](C)C[C@@]3(CO3)C(=O)[C@H](C)[C@@H](OC(C)=O)[C@@H](C)[C@@H](C)OC(=O)[C@@H]2C)O[C@@H](C)[C@@H]1OC(C)=O,> 20,inactive,–
CCCCN(CCCC)CCCOC(=O)c1ccc(N)cc1,> 20,inactive,–
Cc1onc(-c2ccccc2Cl)c1C(=O)N[C@@H]1C(=O)N2[C@@H]1SC(C)(C)[C@@H]2C(=O)O,> 20,inactive,–
CCCCc1ccc2nc(NC(=O)OC)[nH]c2c1,> 20,inactive,0.043
Cc1cccc(N(C)C(=S)Oc2ccc3ccccc3c2)c1,> 20,inactive,–
O=c1cc(-c2ccc(O)cc2)oc2c(C3O[C@H](CO)[C@@H](O)[C@H](O)[C@H]3O)c(O)cc(O)c12 (some centres undefined),> 20,inactive,–
CC1(C)S[C@@H]2[C@H](NC(=O)C(C(=O)O)c3ccsc3)C(=O)N2[C@H]1C(=O)O (some centres undefined),> 20,inactive,–
Cc1noc(NS(=O)(=O)c2ccc(N)cc2)c1C,8.76,active,–
O=c1[nH]c(=O)n([C@H]2CC(O)[C@@H](CO)O2)cc1I (some centres undefined),> 20,inactive,–
C[C@H]1c2cccc(O)c2C(O)=C2C(=O)C3(O)C(O)=C(C(N)=O)C(=O)[C@@H](N(C)C)[C@@H]3[C@@H](O)[C@@H]21 (some centres undefined),2.44,active,–
CC[C@H]1OC(=O)[C@H](C)[C@@H](O[C@H]2C[C@@](C)(OC)[C@@H](O)[C@H](C)O2)[C@H](C)[C@@H](O[C@@H]2O[C@H](C)C[C@H](N(C)C)[C@H]2O)[C@](C)(O)C[C@@H](C)[C@@H]2N[C@@H](COCCOC)O[C@H]([C@H]2C)[C@]1(C)O,1.33,active,–
CC1=CC(=O)C2=C(C)C[C@H](O)[C@@H]3[C@H](OC(=O)[C@H]3C)[C@@H]12,> 20,inactive,–
COC(=O)[C@H]1[C@H]2C[C@@H]3c4[nH]c5cc(OC)ccc5c4CCN3C[C@H]2C[C@@H](OC(=O)/C=C/c2cc(OC)c(OC)c(OC)c2)[C@@H]1OC,4.23,active,> 6
C[C@@H]1NC(=O)NC1=O,> 20,inactive,–
COC1=CC(=O)C[C@@H](C)[C@]12Oc1c(Cl)c(OC)cc(OC)c1C2=O,> 20,inactive,> 6
OCCN1CCN(CC/C=C2/c3ccccc3Sc3ccc(Cl)cc32)CC1,9.26,active,> 6
COc1ccc2cc1Oc1ccc(cc1)C[C@H]1c3cc(c(OC)cc3CCN1C)Oc1c(OC)c(OC)cc3c1[C@H](C2)N(C)CC3,> 20,inactive,> 6
CCC(=O)OCC(=O)[C@@]1(OC(=O)CC)[C@@H](C)C[C@H]2[C@@H]3CCC4=CC(=O)C=C[C@]4(C)[C@@]3(Cl)[C@@H](O)C[C@@]21C,> 20,inactive,–
COC(=O)[C@H]1[C@H]2C[C@@H]3c4[nH]c5cc(OC)ccc5c4CCN3C[C@H]2C[C@@H](OC(=O)c2cc(OC)c(OC)c(OC)c2)[C@@H]1OC,2.32,active,–
CC(N)CCCC(C)(C)O (centres undefined),> 20,inactive,–
COc1ccc2c(c1)N(C[C@H](C)CN(C)C)c1ccccc1S2,> 20,inactive,> 6
O=C(OCC(O)CO)c1ccccc1Nc1ccnc2cc(Cl)ccc12 (centres undefined),> 20,inactive,–
Clc1ccc(C(OCCN2CCCCC2)c2ccccc2)cc1 (centres undefined),> 20,inactive,> 6
CC1=C(C(=O)O)N2C(=O)[C@@H](NC(=O)[C@H](N)c3ccc(O)cc3)[C@H]2SC1,> 20,inactive,–
CC(C)(Sc1cc(C(C)(C)C)c(O)c(C(C)(C)C)c1)Sc1cc(C(C)(C)C)c(O)c(C(C)(C)C)c1,> 20,inactive,–

SMILES,IC50 [µg/mL],outcome,CC50 [µg/mL]
CN1C[C@H](C(=O)N[C@]2(C)O[C@@]3(O)[C@@H]4CCCN4C(=O)[C@H](Cc4ccccc4)N3C2=O)CC2c3cccc4[nH]cc(c34)C[C@H]21 (some centres undefined),> 20,inactive,–
CC(=O)Nc1cc2ccccc2oc1=O,> 20,inactive,–
C#C[C@]1(OC(C)=O)CC[C@H]2[C@@H]3CCC4=C[C@@H](OC(C)=O)CC[C@@H]4[C@H]3CC[C@@]21C,> 20,inactive,–
CC(C)(C)CC(C)(C)c1ccc(OCOCCOCCO)c(Cc2cc(C(C)(C)CC(C)(C)C)cc(Cc3cc(C(C)(C)CC(C)(C)C)ccc3OCOCCOCCO)c2OCOCCOCCO)c1,> 20,inactive,–
CN1C(CC(O)c2ccccc2)CCCC1CC(O)c1ccccc1 (centres undefined),> 20,inactive,–
C=C1c2c(Cl)ccc(O)c2C(O)=C2C(=O)[C@]3(O)C(O)=C(C(N)=O)C(=O)[C@@H](N(C)C)[C@@H]3[C@@H](O)C12 (some centres undefined),3.86,active,> 6
Cc1[nH]ccc2c1[nH]c1cc(=O)ccc12,> 20,inactive,> 6
NC[C@H]1O[C@H](OC2[C@@H](N)C[C@@H](N)[C@H](O)[C@H]2O[C@@H]2O[C@H](CO)[C@@H](O)[C@H]2O)[C@H](N)[C@@H](O)[C@@H]1O (some centres undefined),> 20,inactive,–
CC[C@H]1CN2CCc3cc(OC)c(OC)cc3[C@@H]2C[C@@H]1C[C@H]1NCCc2cc(O)c(OC)cc21,> 20,inactive,< 0.023
Cc1n[nH]c(=O)[nH]c1=O,> 20,inactive,–
CCOC(=O)[C@H](CCc1ccccc1)N[C@@H](C)C(=O)N1CCC[C@H]1C(=O)O,> 20,inactive,–
Cn1cc[nH]c1=S,> 20,inactive,–
CCCC(=O)Nc1ccc(OCC(O)CNC(C)C)c(C(C)=O)c1 (centres undefined),> 20,inactive,–
C[C@H]1CCC2(NC1)O[C@H]1C[C@H]3[C@@H]4CC[C@H]5C[C@@H](O[C@@H]6O[C@H](CO)[C@H](O[C@@H]7O[C@H](CO)[C@@H](O)[C@H](O[C@@H]8OC[C@@H](O)[C@H](O)[C@H]8O)[C@H]7O[C@@H]7O[C@H](CO)[C@@H](O)[C@H](O)[C@H]7O)[C@H](O)[C@H]6O)CC[C@]5(C)[C@H]4CC[C@]3(C)[C@H]1[C@@H]2C (some centres undefined),> 20,inactive,3.98
C[C@]12CC[C@@H]3c4ccc(O)cc4CC[C@H]3[C@@H]1C[C@@H](O)[C@@H]2O,> 20,inactive,–
CCn1cc(C(=O)O)c(=O)c2cc3c(cc21)OCO3,> 20,inactive,–
CC(C)(C)NCC(O)COc1cccc2c1CCC(=O)N2 (centres undefined),> 20,inactive,–
COC(=O)[C@H]1[C@H]2C[C@H]3c4[nH]c5ccccc5c4CCN3C[C@H]2CC[C@@H]1O,> 20,inactive,–
O=C1C(=O)c2ccccc2C(O)=C1C1CCC(c2ccc(Cl)cc2)CC1 (centres undefined),10.1,active,> 6
CN1CCC(=C2c3ccccc3CCc3sccc32)CC1,> 20,inactive,> 6
CC(C)(C)NC[C@H](O)COc1cccc2c1CCCC2=O,> 20,inactive,–
CC(C)(C)NCC(O)COc1ccccc1C1CCCC1 (centres undefined),> 20,inactive,–
C[N+]1(C)CCC[C@H]1C(=O)[O-],> 20,inactive,–
COc1ccc(C(=O)c2ccccc2O)c(O)c1,> 20,inactive,–
C[C@H](NCCc1ccc(O)cc1)[C@H](O)c1ccc(O)cc1,> 20,inactive,–
C[n+]1cccc(C(=O)[O-])c1,> 20,inactive,–
CN1CCC(=C2c3ccccc3C=Cc3ccccc32)CC1,> 18.3,active,> 6

SMILES,IC50 [µg/mL],outcome,CC50 [µg/mL]
COC(=O)C1=CO[C@@H](C)[C@H]2CN3CCc4c([nH]c5ccccc45)[C@@H]3C[C@H]12,> 20,inactive,–
N=C(N=C(N)N)N1CCOCC1,> 20,inactive,–
Cn1c(-c2ccc3c(c2)OCO3)cc(=O)c2ccccc21,> 20,inactive,–
CN1C2CCCC1CC(=O)C2,> 20,inactive,–
CC[C@H]1OC(=O)[C@H](C)[C@@H](O[C@H]2C[C@@](C)(OC)[C@@H](O)[C@H](C)O2)[C@H](C)[C@@H](O[C@@H]2O[C@H](C)C[C@H](N(C)C)[C@H]2O)[C@](C)(O)C[C@@H](C)C(=O)[C@H](C)[C@@H](O)[C@]1(C)O,1.7,active,–
CCc1nc(N)nc(N)c1-c1ccc(Cl)cc1,7.67,active,1.26
C[C@H]1[C@H]2CC[C@H]3[C@@H]4CC=C5C[C@@H](N(C)C)CC[C@]5(C)[C@H]4CC[C@]23CN1C,> 20,inactive,–
CC(=O)N(CC(C)C(=O)O)c1c(I)cc(I)c(N)c1I (centres undefined),> 20,inactive,–
C[C@H](N)[C@H](O)c1cccc(O)c1,> 20,inactive,–
Nc1ccc(S(=O)(=O)Nc2ccc(Cl)nn2)cc1,4.37,active,–
Cc1cc2cc3c(C)cc(=O)oc3c(C)c2o1,> 20,inactive,–
COC(=O)[C@@H]1[C@H]2C[C@H]3c4[nH]c5ccccc5c4CCN3C[C@@H]2CC[C@@H]1O,> 20,inactive,–
C[C@H](O)C(=O)Nc1c(I)c(C(=O)NC(CO)CO)c(I)c(C(=O)NC(CO)CO)c1I,> 20,inactive,–
CCCc1ncc(C[n+]2ccccc2C)c(N)n1,> 20,inactive,–
NC(N)=NS(=O)(=O)c1ccc(N)cc1,> 20,inactive,–
CNCC(O)c1ccc(OC(=O)C(C)(C)C)c(OC(=O)C(C)(C)C)c1 (centres undefined),> 20,inactive,–
CN(C)[C@@H]1C(=O)C(C(=O)NCN2CCCC2)=C(O)[C@@]2(O)C(=O)C3=C(O)c4c(O)cccc4[C@@](C)(O)C3CC12 (some centres undefined),> 20,inactive,–
CCOc1ccc(Cc2nccc3cc(OCC)c(OCC)cc23)cc1OCC,> 20,inactive,> 6
CCCCOc1cc(C(=O)NCCN(CC)CC)c2ccccc2n1,> 20,inactive,–
CCC(c1ccc(O)cc1)C(CC)c1ccc(O)cc1 (centres undefined),> 20,inactive,–
CCC(=O)O[C@@H]1CC(=O)O[C@H](C)C/C=C/C=C/[C@@H](O)[C@H](C)C[C@H](CC=O)[C@H](O[C@@H]2O[C@H](C)[C@@H](O[C@H]3C[C@@](C)(O)[C@@H](OC(=O)CC)[C@H](C)O3)[C@H](N(C)C)[C@H]2O)[C@H]1OC,> 20,inactive,–
CC[N+](CC)(CC(=O)Nc1c(C)cccc1C)Cc1ccccc1,> 20,inactive,–
CN(C)CCCOc1nn(Cc2ccccc2)c2ccccc12,> 20,inactive,–
CN(C)CCOC(c1ccc(Cl)cc1)c1ccccn1 (centres undefined),> 20,inactive,–
C=C1[C@@H](O)[C@]23C[C@@H]1[C@@H](O)C[C@H]2[C@@]12C4[C@@H]3C[C@@H]1[C@@](C)(CC[C@@H]2O)CN4CC,> 20,inactive,–
